# Screening results: PubChem BioAssay, University of Kansas High Throughput Screening Laboratory
# A selection: hits, their analogues and other compounds. The true share with any hit is near 3.6%.
# Pf apPOL inh: Pf-apPOL DNA polymerase inhibition | inhibition, % at 10 µM | AID 1794808 | actives 0.25% (n = 210,000) | Recombinant Pf-apPOL, molecular beacon fluorescence, 1.5 h
# mHTT CaM bind: disrupts binding of mutant huntingtin to calmodulin; P42858; AlphaScreen His-mHTT/GST-CaM binding, luminescence; inhibition, % at 15 µM; actives 3.6% (n = 190,000)
# Hits are given with their value; n = inactive; x = no result given; + = active, no number; ! = a repeat was not active. No stated cut-off is given here; in the data, active means inhibition above about 50%; inactive means the rest.
SMILES,Pf apPOL inh,mHTT CaM bind
COc1ccc(NC(=O)/C(=C/c2ccccc2)NC(=O)c2ccc(Br)o2)cc1,n,n
COc1cccc(C2CC(=O)Nc3cc(C)c(C)cc32)c1 (stereo not drawn),n,n
Cc1cc(C)c([N+](=O)[O-])c(C)c1C1C(C#N)=C(N)SC(N)=C1C#N,n,65
CSCCC(C)(O)CNC(=O)C=Cc1ccccc1 (stereo not drawn),n,n
CCCCNC(=O)CN1C(=O)/C(=C/c2ccccc2C)Sc2ccccc21,n,n
O=C(Nc1cc(F)ccc1F)N1CCN(Cc2nc3cccnc3n2-c2ccccc2)CC1,n,n
COc1ccccc1-c1coc2cc(OC(=O)c3cccc([N+](=O)[O-])c3)ccc2c1=O,n,n
Cc1ccc(-c2nc(C(=O)NCc3ccc(F)cc3)cs2)n1C,n,85
CC(C)C[C@@H](COCc1cccc(Cl)c1)N1CCN(C(=O)c2cccc(C(F)(F)F)c2)CCC1=O,n,87!
COc1ccc2c(c1)CN(c1ccc(Cl)cc1)CO2,n,51
O=C1N=C(N2CCOCC2)S/C1=C\c1ccccc1,n,n
O=C1OC(c2cccc(F)c2)=N/C1=C\c1ccc(F)cc1,n,n
C=CCc1c(C)nc2nc(SCC(=O)Nc3cccc(Cl)c3)nn2c1C,n,n
CCOc1cc(CN2CCN(c3ccccc3C)CC2)ccc1OC,n,n
COc1ccc(S(=O)(=O)n2nnc3ccccc32)c(C)c1,n,n
CCc1ccc(S(=O)(=O)N=C2C=C(Nc3ccccc3)C(=O)c3ccccc32)cc1,n,93.0
CCCC(=O)NC(c1ccccc1)c1ccccc1,n,n
Clc1ccc(-c2csc(Nc3ccccc3)n2)s1,n,x
Cc1c(C)n(CC(O)CNC(C)c2ccccc2)c2ccccc12 (stereo not drawn),n,n
CC(C)c1nc2c(c(=O)n1CC(=O)Nc1cccc(F)c1)CCN(Cc1ccccc1)C2,n,84
COc1ccc(CN(CCC(c2ccc3c(c2)OCO3)c2ccccc2OC)C(C)=O)cc1 (stereo not drawn),n,53
Cc1oc2cc3oc(=O)c4c(c3cc2c1-c1ccccc1)CCC4,n,n
O=C(/C=C/c1ccc(-c2ccccc2)o1)c1ccco1,n,n
COc1cc(OC)cc(-n2nc(C(=O)N(C)c3cc(Cl)ccc3C)c3ccccc3c2=O)c1,n,n
CCc1ccccc1NC(=O)Nc1nnc2ccccn12,n,n
SMILES,Pf apPOL inh,mHTT CaM bind
Cc1ccc(S(=O)(=O)N(CC(=O)Nc2ccccc2F)c2ccccc2C)cc1,n,82
CCCCn1cc2c3c(cccc31)CN(C(=O)Nc1ccc3c(c1)OCO3)CC2,n,n
O=S(=O)(NCCNc1ccc(Nc2ccccn2)nn1)c1ccccc1C(F)(F)F,n,97
O=[N+]([O-])c1cccc(C2N(c3ccccc3)CCN2c2ccccc2)c1,n,x
COc1ccccc1N1CCN(CCOc2ccc(Cl)cc2)CC1,n,n
O=C(Nc1ccc(Br)cc1)c1nc[nH]c1C(=O)O,n,80
O=C(CC(c1ccccc1)c1ccccc1)NCCn1nc(-c2ccco2)ccc1=O,n,69
Cc1cc(C(=O)Nc2nc(-c3ccccn3)cs2)on1,n,100
CCn1c(C2CCN(C(=O)CC3CCCCC3)C2)nc2cccnc21 (stereo not drawn),n,n
CC1CCCN(S(=O)(=O)c2ccc3[nH]c4c(c3c2)CCCC4)C1 (stereo not drawn),n,62.6
Cc1ccc(CNC(=O)N2CCc3nc4cc(-c5ccccc5Cl)[nH]n4c(=O)c3C2)cc1,n,53
O=C(CSc1nnc(N2CCN(c3ccccc3)CC2)s1)OCc1ccccc1,n,n
COc1ccc2c(c1)CN(Cc1ccc(Cl)cc1)CO2,n,n
COC(=O)c1cccc(C(=O)Nc2ccc(Cl)cc2C)n1,n,n
CC1(C(=O)NCc2ccccc2)CCCN(C(=O)c2ccco2)C1 (stereo not drawn),n,n
O=C(NCCc1cccs1)C1CCN(c2cc(N3CCSCC3)ncn2)CC1,n,n
CCc1ccc(NC(=O)CN(c2cccc(Br)c2)S(C)(=O)=O)cc1,n,n
CC(NC(=O)C(=O)NCC1CCCO1)c1ccccc1 (stereo not drawn),n,n
CCOC(=O)N1CCN(C(=O)C2CCCN(c3cn[nH]c(=O)c3)C2)CC1 (stereo not drawn),n,n
CC(=O)NCc1nc2c(n1C)CN(C(=O)Cc1cccc(C(F)(F)F)c1)CC2,n,n
COc1cc(C=CC(=O)c2c(-c3ccccc3)c3cc(Cl)ccc3[nH]c2=O)cc(OC)c1OC,n,100
O=C(c1ccc2[nH]ccc2c1)N1CCc2nc3cc(-c4ccccc4Cl)[nH]n3c(=O)c2C1,n,95.5
Cc1[nH]n(-c2ccccc2)c(=O)c1C(c1ccco1)c1c(C)[nH]n(-c2ccccc2)c1=O,n,54.0
O=C1c2ccc(Br)cc2C(=O)N1CNc1ccc(Cl)cc1,n,n
Cc1nc(NC(=O)C23CC4CC(CC(C4)C2)C3)sc1C(=O)N(C)C,n,n
SMILES,Pf apPOL inh,mHTT CaM bind
COc1ccccc1CC(=O)N1CCC2(C1)NCc1ccccc1NC2=NC(C)(C)C (stereo not drawn),n,n
COc1ccc(C)cc1NC(=O)CCC1CCN(c2cc(NC3CC3)ncn2)CC1,n,n
COc1ncnc2c1C(c1cccc([N+](=O)[O-])c1)c1c(OC)ncnc1O2,n,n
COC(=O)c1ccc(NC(=O)Cc2csc(NC(=O)Nc3ccccc3OC)n2)cc1,n,n
CC1=CC(=O)C=CC1=NC(=NS(=O)(=O)c1ccc(C)cc1)c1ccccc1,n,58
O=S(=O)(Cc1ccccc1)N1CCC(CN2CCCCC2)CC1,n,n
O=C(O)C1Nc2c(O)cc(Cl)c([N+](=O)[O-])c2C2C=CCC12 (stereo not drawn),n,90.0
Cc1ccc(Oc2nccnc2SCC(=O)Nc2cc(C)cc(C)c2)cc1,n,n
CC1(C)CC(=O)C2=C(C1)N(c1cccc(C(F)(F)F)c1)C(N)=C(C#N)C2c1cccs1 (stereo not drawn),n,67
NC(=S)N/N=C/c1cc(Cl)cc(Cl)c1O,x,+
Cc1c(CCOC(=O)CC23CC4CC(CC(C4)C2)C3)sc[n+]1CC(=O)c1ccccc1,n,94
COC(=O)C(C)Oc1ccc2c(c1)OC(=Cc1cc(OC)ccc1OC)C2=O (stereo not drawn),n,n
COc1ccc(-c2cc(C(F)(F)F)n3nc(C(=O)NC(C)C)c(Cl)c3n2)cc1OC,n,n
COc1cccc(C2CC(c3ccccc3Cl)n3nc(N)nc3N2)c1 (stereo not drawn),n,n
O=C(Nc1ccc([N+](=O)[O-])cc1)C1C(c2ccccc2)C1(Cl)Cl (stereo not drawn),n,94
CNC(=O)C(C1CCCC1)N1CCN(C(=O)c2cccs2)CC1 (stereo not drawn),n,n
COc1ccccc1NC(=O)C1CC(Cl)=CCC1C(=O)O (stereo not drawn),n,n
CCN(CC)C(=O)CC[C@H]1CC[C@]2(CCCN(Cc3cccs3)C2)O1,n,n
CCc1c(C)c(C#N)c2nc3ccccc3n2c1NCCCN(CC)CC,81.9,n
Cc1cccc(NC(c2ccc(Br)cc2)c2ccc3cccnc3c2O)n1 (stereo not drawn),n,97
Cc1ccc(N(CC(=O)Nc2ccc(F)cc2)S(C)(=O)=O)c(C)c1,74,n
Cc1[nH]nc2c1C(c1ccc(OCCc3ccccc3)cc1)CC(=O)N2 (stereo not drawn),n,n
Oc1ccc2ccccc2c1CN1CCCCC1,n,x
c1cc(CN2CCCC(c3n[nH]c(C4CC4)n3)C2)ccn1 (stereo not drawn),n,n
